# PubChem BioAssay (NCATS)
# Records with an inconclusive call do not appear. Where a call stands in place of a potency, no number is given. Active and inactive are the calls of the source. Unless noted, calls come from the whole dose curve; as a rule, active = well fitted curve in the direction sought with a large enough effect; inconclusive = small, poorly fitted or top-dose-only effect, or another doubt; inactive = no such curve, though single readings can be large; an effect the other way counts as inactive or inconclusive.
# How the values were obtained:
# [1] = qHTS for differential inhibitors of proliferation of Plasmodium falciparum line Dd2 (AID 1882); details: Potency: Plasmodium falciparum Dd2 proliferation inhibition; note: nearly all actives have a fitted effect of over 65% in size; note: potency is the fitted concentration of half-maximal effect
# Method in brief: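 Dd2-infected erythrocytes (0.3% parasitemia, 2.5% hematocrit final) incubated with compound 72 h at 37 C, 5% CO2; lysed with saponin/Triton buffer containing SYBR Green I, incubated overnight in the dark, then read by fluorescence (485/535 nm). Normalized to 0.29 uM artemisinin and DMSO.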
# [2] = qHTS for differential inhibitors of proliferation of Plasmodium falciparum line W2 (AID 1883); details: Potency: Plasmodium falciparum W2 proliferation inhibition;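 note: parasites grown with compound for 72 h before lysis and staining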; note: potency is the fitted concentration of half-maximal effect
# [3] = qHTS for differential inhibitors of proliferation of Plasmodium falciparum line HB3 (AID 1886); details: Potency: Plasmodium falciparum HB3 proliferation inhibition;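 note: parasites grown with compound for 72 h before SYBR Green readout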; note: potency is the fitted concentration of half-maximal effect
# [4] = target: Ferritin light chain (Equus caballus) (UniProt P02791); assay: qHTS Validation Assay for Identification of Novel General Anesthetics (AID 2323); note: series mostly up to about 77 µM
# Chain of Ferritin light chain (Equus caballus) (P02791 2-175 limits assumed): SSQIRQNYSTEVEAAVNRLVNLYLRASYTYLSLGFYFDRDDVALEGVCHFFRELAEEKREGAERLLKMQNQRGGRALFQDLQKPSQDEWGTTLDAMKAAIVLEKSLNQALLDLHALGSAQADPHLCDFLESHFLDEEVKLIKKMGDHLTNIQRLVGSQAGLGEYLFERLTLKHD
# Method in brief: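 Horse-spleen apoferritin (10 uM) in PBS with 50% saturated 1-aminoanthracene; compounds pin-transferred, 10 min at room temperature. Fluorescence read at 380/535 nm, normalized to free 1-AMA and 1-AMA/apoferritin values; four-parameter Hill fit.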
# [5] = target: RecQ-like DNA helicase BLM (Homo sapiens) (UniProt P54132); assay: qHTS Validation Assay for Inhibitors of Bloom's syndrome helicase (BLM) (AID 2364)
# Chain of RecQ-like DNA helicase BLM (Homo sapiens) (P54132 whole entry, looked up): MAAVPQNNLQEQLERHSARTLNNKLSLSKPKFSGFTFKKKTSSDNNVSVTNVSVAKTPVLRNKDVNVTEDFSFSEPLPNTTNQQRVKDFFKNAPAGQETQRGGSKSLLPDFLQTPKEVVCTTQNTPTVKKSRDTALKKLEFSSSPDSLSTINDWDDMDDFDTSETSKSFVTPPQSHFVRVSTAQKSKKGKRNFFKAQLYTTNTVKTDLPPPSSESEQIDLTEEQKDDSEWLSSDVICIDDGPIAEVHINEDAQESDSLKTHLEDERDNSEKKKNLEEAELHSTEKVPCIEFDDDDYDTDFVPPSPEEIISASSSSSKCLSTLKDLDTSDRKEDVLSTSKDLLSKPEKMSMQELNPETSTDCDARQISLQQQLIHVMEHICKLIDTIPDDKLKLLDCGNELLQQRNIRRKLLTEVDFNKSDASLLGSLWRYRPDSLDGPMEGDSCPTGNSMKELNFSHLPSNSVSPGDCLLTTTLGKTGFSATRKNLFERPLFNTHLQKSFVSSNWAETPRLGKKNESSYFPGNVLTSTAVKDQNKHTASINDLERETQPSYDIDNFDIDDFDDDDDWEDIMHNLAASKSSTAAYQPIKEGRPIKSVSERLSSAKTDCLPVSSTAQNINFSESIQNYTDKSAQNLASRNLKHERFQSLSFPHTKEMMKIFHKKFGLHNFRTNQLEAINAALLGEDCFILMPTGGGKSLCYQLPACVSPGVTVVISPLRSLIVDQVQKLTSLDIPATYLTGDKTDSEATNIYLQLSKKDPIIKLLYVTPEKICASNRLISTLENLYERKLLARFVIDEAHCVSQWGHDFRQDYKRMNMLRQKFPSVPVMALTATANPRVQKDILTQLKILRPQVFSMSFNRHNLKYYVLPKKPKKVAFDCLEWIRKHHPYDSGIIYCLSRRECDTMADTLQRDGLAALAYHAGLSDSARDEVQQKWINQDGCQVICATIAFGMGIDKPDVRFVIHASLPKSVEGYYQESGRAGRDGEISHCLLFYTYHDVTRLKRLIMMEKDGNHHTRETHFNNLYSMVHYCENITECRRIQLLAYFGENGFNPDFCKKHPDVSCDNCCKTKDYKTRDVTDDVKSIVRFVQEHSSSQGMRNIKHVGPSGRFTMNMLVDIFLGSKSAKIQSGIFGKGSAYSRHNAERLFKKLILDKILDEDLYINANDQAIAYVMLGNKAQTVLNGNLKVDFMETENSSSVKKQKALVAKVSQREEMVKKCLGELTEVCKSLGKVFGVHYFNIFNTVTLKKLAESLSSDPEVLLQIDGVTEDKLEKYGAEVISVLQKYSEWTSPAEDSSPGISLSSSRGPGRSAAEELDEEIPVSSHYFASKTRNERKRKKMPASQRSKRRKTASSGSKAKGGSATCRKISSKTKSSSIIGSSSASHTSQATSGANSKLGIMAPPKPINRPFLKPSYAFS
# Method in brief: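 Forked 20-bp duplex substrate (200 nM, TAMRA/BHQ-2) plus 2 mM ATP added after 15 min compound preincubation with 50 nM enzyme, pH 8.0, poly(dI-dC) 2.5 ug/ml. Strand separation followed by fluorescence (525/598 nm) over 2 h, normalized to enzyme-free and DMSO controls.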
# [6] = Validation screen for small molecules that induce DNA re-replication in MCF 10A normal breast cells (AID 463097); note: nearly all actives have a fitted effect of over 60% in size
# Method in brief: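 MCF 10A cells exposed to compound 48 hr at 37 C, 5% CO2, then Hoechst-stained 40 min. Laser-scanning imaging of nuclear DNA content (405 nm ex, 500-530 nm em); re-replication scored as rise in nuclei with elevated fluorescence intensity.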
# [7] = Quantitative high throughput screen for delayed death inhibitors of the malarial parasite plastid, 96 hour incubation (AID 488745); note: nearly all actives have a fitted effect of over 70% in size; note: potency is the fitted concentration of half-maximal effect
# Method in brief: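 Luciferase-expressing P. falciparum in erythrocytes (2% hematocrit, 0.1% parasitemia) incubated with compound for 96 h at 37 C, 5% CO2, in RPMI 1640 with 0.5% Albumax. Growth inhibition read as decreased luminescence.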
# [8] = Quantitative high throughput screen for delayed death inhibitors of the malarial parasite plastid, 48 hour incubation (AID 488752); note: nearly all actives have a fitted effect of over 65% in size; note: potency is the fitted concentration of half-maximal effect
# Method in brief: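 Erythrocytes infected with firefly luciferase-expressing P. falciparum (2% hematocrit, 0.1% parasitemia) cultured with compound for 48 h at 37 C, 5% CO2, in RPMI 1640/0.5% Albumax. Growth inhibition read as loss of luminescence.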
# [9] = qHTS Assay for Modulators of Human Peripheral Myelin Protein 22 (PMP22) Expression/Activity (AID 1967; active = well fitted curve in the direction sought with a large enough effect in the signal ratio; the % refers to the signal ratio)
# Method in brief: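 Mouse MSC80 Schwann cells carrying Pmp22 promoter–green click beetle luciferase plus EF-alpha–red luciferase control, dosed 24 h at 37 °C. Dual-filter luminescence, overlap-corrected; %Activity from green/red ratio normalised to untreated cells, concentration-response curves fitted.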
# [10] = Cytometric Cell-Based qHTS for Inhibitors of the mTORC1 Signaling Pathway in MEF (Tsc2-/-, p53-/-) Cells (AID 2660); note: potency is the fitted concentration of half-maximal effect
# Method in brief: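 Immunofluorescence qHTS of rpS6 Ser235/236 phosphorylation: MEFs (Tsc2-/-, p53-/-) treated 24 h, 37 C, in DMEM + 10% FBS. Alexa-488 signal normalized to PI count, referenced to rapamycin (7.5 nM) and DMSO; PI cell number recorded for viability.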
# [11] = High Content Imaging Cell-Based qHTS for Inhibitors of the mTORC1 Signaling Pathway in MEF (Tsc2-/-, p53-/-) Cells (AID 2666);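 note: percent of cells scored positive for phospho-rpS6 Ser235/236 immunostaining by imaging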; note: potency is the fitted concentration of half-maximal effect
# Method in brief: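 Cells were plated, dosed with compound after 24 hrs, and incubated another 24 hrs at 37 degree Celsius. Fixed cells were immunostained for phospho-rpS6 Ser235/236 and counterstained, and the normalized signal was scored as % active cells against rapamycin and DMSO controls.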
# [12] = High Content Imaging Cell-Based qHTS for Inhibitors of the mTORC1 Signaling Pathway in MEF Cells (AID 2667); note: potency is the fitted concentration of half-maximal effect
# Method in brief: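 Immunofluorescence for rpS6 phosphorylation in MEFs of Tsc2-/-, p53-/- background rescued with WT Tsc2. Compound exposure lasted 24 hrs. Inhibition was scored against rapamycin-treated control wells.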
# [13] = target: Ubiquitin carboxyl-terminal hydrolase 2 (Homo sapiens) (UniProt O75604); assay: qHTS Validation Assay for Inhibitors of Ubiquitin-specific Protease USP2a Using CHOP2 as the Reporter (AID 463106)
# Chain of Ubiquitin carboxyl-terminal hydrolase 2 (Homo sapiens) (O75604 whole entry, looked up): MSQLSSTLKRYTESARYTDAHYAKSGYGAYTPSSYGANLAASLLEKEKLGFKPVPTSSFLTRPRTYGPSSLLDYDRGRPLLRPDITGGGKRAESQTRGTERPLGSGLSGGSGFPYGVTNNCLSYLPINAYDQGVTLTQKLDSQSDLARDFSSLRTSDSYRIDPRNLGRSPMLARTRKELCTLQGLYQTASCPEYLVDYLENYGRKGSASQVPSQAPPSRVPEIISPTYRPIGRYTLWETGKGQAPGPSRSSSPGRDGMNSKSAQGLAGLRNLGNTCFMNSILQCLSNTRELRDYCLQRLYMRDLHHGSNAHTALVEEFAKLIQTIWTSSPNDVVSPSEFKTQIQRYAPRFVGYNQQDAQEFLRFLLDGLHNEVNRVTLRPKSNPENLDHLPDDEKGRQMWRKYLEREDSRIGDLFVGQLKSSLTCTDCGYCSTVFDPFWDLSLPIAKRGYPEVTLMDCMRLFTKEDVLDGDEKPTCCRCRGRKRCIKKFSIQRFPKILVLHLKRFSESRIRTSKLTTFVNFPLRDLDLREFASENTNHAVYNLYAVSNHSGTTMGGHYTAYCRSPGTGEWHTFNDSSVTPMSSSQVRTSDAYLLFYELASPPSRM
# Method in brief: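 10nM USP2 core + cpd, 30min RT; add 25nM Ub-CHOP2/25nM substrate; 60min RT; FI 485/531nm. Buffer Tris pH 8.0, CaCl2, BME, CHAPS. Norm. to NEM = 100% inhibition; time-zero read flags fluorescent artifacts.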
# [14] = target: DNA polymerase III PolC-type (Bacillus subtilis (strain 168)) (UniProt P13267); assay: qHTS Validation Assay for the Inhibitors of DNA Replication in Gram-Positive Bacteria (AID 485295);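 note: PicoGreen fluorescence of double-stranded DNA made on primed circular M13 template; series mostly up to about 57 µM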
# Chain of DNA polymerase III PolC-type (Bacillus subtilis (strain 168)) (P13267 whole entry, looked up): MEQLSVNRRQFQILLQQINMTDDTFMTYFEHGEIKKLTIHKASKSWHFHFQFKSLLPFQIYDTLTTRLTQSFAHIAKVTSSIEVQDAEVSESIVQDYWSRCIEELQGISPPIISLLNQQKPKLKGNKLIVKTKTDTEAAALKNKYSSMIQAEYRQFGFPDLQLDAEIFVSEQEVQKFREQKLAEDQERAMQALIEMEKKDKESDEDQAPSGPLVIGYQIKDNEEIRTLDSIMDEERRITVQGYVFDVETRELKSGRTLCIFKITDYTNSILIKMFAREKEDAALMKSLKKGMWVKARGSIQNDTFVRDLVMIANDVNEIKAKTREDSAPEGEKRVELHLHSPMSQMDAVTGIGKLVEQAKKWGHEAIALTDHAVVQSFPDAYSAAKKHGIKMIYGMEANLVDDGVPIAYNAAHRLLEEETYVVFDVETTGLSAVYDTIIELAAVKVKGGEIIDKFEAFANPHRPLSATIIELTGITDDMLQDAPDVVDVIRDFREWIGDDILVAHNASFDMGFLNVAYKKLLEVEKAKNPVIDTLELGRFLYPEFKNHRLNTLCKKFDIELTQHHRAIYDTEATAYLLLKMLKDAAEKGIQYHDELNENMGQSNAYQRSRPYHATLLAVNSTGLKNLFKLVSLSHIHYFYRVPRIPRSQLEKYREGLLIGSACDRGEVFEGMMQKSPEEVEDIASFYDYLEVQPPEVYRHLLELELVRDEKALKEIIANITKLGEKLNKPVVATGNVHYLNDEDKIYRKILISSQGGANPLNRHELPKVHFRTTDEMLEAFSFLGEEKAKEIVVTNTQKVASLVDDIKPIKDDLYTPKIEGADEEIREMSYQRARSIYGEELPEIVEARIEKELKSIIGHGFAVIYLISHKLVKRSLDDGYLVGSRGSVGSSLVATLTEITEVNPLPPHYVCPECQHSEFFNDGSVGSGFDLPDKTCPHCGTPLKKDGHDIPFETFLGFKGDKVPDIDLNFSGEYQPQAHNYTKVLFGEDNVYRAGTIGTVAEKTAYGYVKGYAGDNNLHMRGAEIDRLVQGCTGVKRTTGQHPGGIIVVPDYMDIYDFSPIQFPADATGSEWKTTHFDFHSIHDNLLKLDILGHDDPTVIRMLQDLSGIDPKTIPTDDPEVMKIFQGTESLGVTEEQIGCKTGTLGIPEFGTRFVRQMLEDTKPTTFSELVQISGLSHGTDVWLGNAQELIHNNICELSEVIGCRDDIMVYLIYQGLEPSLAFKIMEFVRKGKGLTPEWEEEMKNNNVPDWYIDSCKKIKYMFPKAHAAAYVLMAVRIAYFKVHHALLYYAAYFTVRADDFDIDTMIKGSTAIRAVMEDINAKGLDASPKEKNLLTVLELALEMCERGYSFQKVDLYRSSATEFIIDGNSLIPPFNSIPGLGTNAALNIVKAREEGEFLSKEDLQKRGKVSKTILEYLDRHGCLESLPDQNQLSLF
# Method in brief: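 Reconstituted B. subtilis Pol III holoenzyme (PolC, beta clamp, SSB, primase) preincubated with compound, then M13Gori single-stranded circular template with dNTPs/NTPs added; room temperature reaction. Stopped with EDTA/PicoGreen; dsDNA fluorescence read, EDTA as full-inhibition control.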
# [15] = target: Tumor susceptibility gene 101 protein (Homo sapiens) (UniProt Q99816); assay: qHTS Validation Assay for Iinhibitors of HIV-1 Budding by Blocking the Interaction of PTAP/TSG101 (AID 485342; calls by dose curve)
# Chain of Tumor susceptibility gene 101 protein (Homo sapiens) (Q99816 whole entry, looked up, the tested form may be a part): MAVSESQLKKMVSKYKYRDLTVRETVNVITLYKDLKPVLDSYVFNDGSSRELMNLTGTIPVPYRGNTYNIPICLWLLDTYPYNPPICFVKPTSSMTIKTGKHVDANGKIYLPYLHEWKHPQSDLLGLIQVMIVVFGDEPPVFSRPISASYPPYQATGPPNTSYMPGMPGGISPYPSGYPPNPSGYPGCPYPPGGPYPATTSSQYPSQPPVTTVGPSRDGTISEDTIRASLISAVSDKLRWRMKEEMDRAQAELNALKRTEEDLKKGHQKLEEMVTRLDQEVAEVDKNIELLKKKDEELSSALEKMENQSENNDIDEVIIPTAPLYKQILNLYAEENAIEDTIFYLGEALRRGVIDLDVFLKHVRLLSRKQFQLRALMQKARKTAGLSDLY
# Method in brief: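 Tsg101 binding domain (10 uM) with FITC-labeled PTAP peptide (50 nM) in HEPES pH 7.5 buffer, 20 min at r.t. with compounds. Binding measured by fluorescence polarization.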
# [16] = qHTS Validation Assay to Find Inhibitors of Chronic Active B-Cell Receptor Signaling (AID 485345; active = well fitted curve in the direction sought with a large enough effect in the main read-out, with a control signal flat, not every such curve was filed as active)
# Method in brief: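 Read-out: ratio of filter-corrected green (IkappaBalpha fusion) to red (native) luciferase signal in doxycycline-induced TMD8 cells after 4 h at 37C. Titration spanned 46 uM–3 nM; Data were normalised to basal cells and 10 uM MG-132 wells.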
# [17] = target: Beta-2 adrenergic receptor (Homo sapiens) (UniProt P07550); assay: qHTS validation assay of beta-arrestin-biased ligands of beta2-adrenergic receptor (AID 485366)
# Chain of Beta-2 adrenergic receptor (Homo sapiens) (P07550 whole entry, looked up): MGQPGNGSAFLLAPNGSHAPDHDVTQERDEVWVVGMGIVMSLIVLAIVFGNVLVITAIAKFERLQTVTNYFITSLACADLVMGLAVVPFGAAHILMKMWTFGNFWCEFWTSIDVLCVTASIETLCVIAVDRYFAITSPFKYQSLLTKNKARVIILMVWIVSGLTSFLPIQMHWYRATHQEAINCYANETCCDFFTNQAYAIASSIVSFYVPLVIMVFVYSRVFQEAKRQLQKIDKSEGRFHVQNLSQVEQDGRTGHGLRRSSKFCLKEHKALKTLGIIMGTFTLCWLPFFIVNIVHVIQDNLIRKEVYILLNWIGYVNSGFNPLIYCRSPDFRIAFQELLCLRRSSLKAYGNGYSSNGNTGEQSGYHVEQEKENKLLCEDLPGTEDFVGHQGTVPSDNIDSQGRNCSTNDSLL
# Method in brief: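 Arrestin-recruitment (Tango) reporter: ligand-bound beta2-AR recruits beta-arrestin, releasing tTA, which upregulates luciferase. Titrations of up to 46 microM incubated 18 hr at 37 degrees C before luminescent readout.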
# [18] = target: ATP-dependent 6-phosphofructokinase (Trypanosoma brucei brucei) (UniProt O15648); assay: qHTS Validation Assay to Find Inhibitors of T. brucei phosphofructokinase (AID 485368)
# Chain of ATP-dependent 6-phosphofructokinase (Trypanosoma brucei brucei) (O15648 whole entry, looked up): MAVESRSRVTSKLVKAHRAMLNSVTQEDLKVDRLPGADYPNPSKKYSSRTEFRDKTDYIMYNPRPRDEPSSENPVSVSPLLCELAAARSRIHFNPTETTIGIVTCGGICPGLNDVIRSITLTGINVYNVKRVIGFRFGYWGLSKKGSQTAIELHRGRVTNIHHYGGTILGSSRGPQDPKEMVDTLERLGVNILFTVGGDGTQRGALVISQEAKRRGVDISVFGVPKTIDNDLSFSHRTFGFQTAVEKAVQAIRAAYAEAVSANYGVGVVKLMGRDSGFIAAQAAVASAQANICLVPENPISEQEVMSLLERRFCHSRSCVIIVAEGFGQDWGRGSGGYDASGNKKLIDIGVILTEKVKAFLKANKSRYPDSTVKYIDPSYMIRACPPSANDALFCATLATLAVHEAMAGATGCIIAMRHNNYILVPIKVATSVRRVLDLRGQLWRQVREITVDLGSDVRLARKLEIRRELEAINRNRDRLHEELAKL
# Method in brief: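 Steps: substrate mix (0.5 mM F6P, 0.1 mM ATP, MgCl2, TEA pH 8.0); compound; 1.25 nM T. brucei PFK; 45 min RT; ATP depletion 10 min; ADP-to-ATP detection 10 min; luminescence read; curve fitting and classification.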
# [19] = target: ATP-dependent DNA helicase Q1 (Homo sapiens) (UniProt P46063); assay: qHTS Validation Assay for Inhibitors of RecQ-Like Dna Helicase 1 (RECQ1) (AID 2353)
# Method in brief: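 50 nM RECQ1T1 preincubated 15 min with compound in Tris pH 8.0 buffer with MgCl2, DTT, Tween-20 and 2.5 ug/ml poly(dI-dC); started with 200 nM TAMRA/BHQ-2 forked duplex and 2 mM ATP. Unwinding read as fluorescence (525/598 nm), two reads 2 h apart.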
Structure (SMILES),Potency [1],Potency [2],Potency [3],outcome [4],outcome [5],outcome [6],Potency [7],Potency [8],outcome [9],Potency [10],Potency [11],Potency [12],outcome [13],outcome [14],outcome [15],outcome [16],outcome [17],Potency [18],Potency [19]
C[C@H]1O[C@@H](n2cc(F)c(=O)[nH]c2=O)[C@H](O)[C@@H]1O,inactive,inactive,inactive,inactive,inactive,inactive,inactive,inactive,–,–,–,–,–,–,–,–,–,–,–
CCCCCCCCCCCCCCCC(=O)NCCO,inactive,3.16 µM (active),–,inactive,inactive,inactive,–,inactive,inactive,inactive,inactive,inactive,inactive,inactive,inactive,inactive,inactive,inactive,–
CSc1ccc2c(c1)N(CCC1CCCCN1C)c1ccccc1S2 (configuration not stated),12.6 µM (active),5.01 µM (active),8.91 µM (active),inactive,inactive,–,–,–,–,–,–,inactive,inactive,inactive,inactive,–,inactive,–,–
C[C@](N)(Cc1ccc(O)cc1)C(=O)O,inactive,inactive,inactive,inactive,–,inactive,–,inactive,–,inactive,inactive,inactive,inactive,inactive,inactive,inactive,inactive,inactive,–
Nc1cc(=O)[nH]c(N)n1,inactive,inactive,inactive,inactive,–,inactive,inactive,inactive,–,inactive,inactive,inactive,inactive,inactive,inactive,inactive,inactive,–,–
OCCN1CCN(CCCN2c3ccccc3Sc3ccc(Cl)cc32)CC1,7.94 µM (active),2.51 µM (active),5.01 µM (active),inactive,inactive,–,5.22 µM (active),10.4 µM (active),–,–,inactive,–,inactive,inactive,inactive,–,inactive,inactive,–
CCN(CC)CCNC(=O)c1cc(Cl)c(N)cc1OC,inactive,–,inactive,–,inactive,inactive,inactive,inactive,inactive,inactive,inactive,inactive,inactive,inactive,inactive,inactive,inactive,inactive,–
CCN(CC)CCCC(C)Nc1c2ccc(Cl)cc2nc2ccc(OC)cc12 (configuration not stated),0.126 µM (active),0.0891 µM (active),0.0891 µM (active),–,inactive,–,0.0117 µM (active),0.037 µM (active),–,16.5 µM (active),18.5 µM (active),14.7 µM (active),–,inactive,inactive,–,inactive,inactive,–
Cc1cc(N)c2ccccc2[n+]1CCCCCCCCCC[n+]1c(C)cc(N)c2ccccc21,2.24 µM (active),–,0.126 µM (active),inactive,inactive,–,–,0.37 µM (active),–,inactive,inactive,–,inactive,inactive,inactive,inactive,inactive,–,–
CSc1ccc2c(c1)C(N1CCN(C)CC1)Cc1ccccc1S2 (configuration not stated),8.91 µM (active),4.47 µM (active),10 µM (active),–,inactive,–,–,–,–,–,–,inactive,inactive,inactive,inactive,–,inactive,inactive,–
COc1ccc(Cl)cc1C(=O)NCCc1ccc(S(=O)(=O)NC(=O)NC2CCCCC2)cc1,inactive,–,inactive,inactive,–,inactive,inactive,inactive,–,inactive,inactive,inactive,inactive,inactive,inactive,inactive,inactive,–,inactive
C#CCN(C)Cc1ccccc1,inactive,–,inactive,inactive,–,inactive,inactive,inactive,–,inactive,inactive,inactive,inactive,inactive,inactive,inactive,inactive,–,–
